Results from PubChem BioAssay (NCATS).
Several values for one entry are separate records, joined by “and”; a condition that tells them apart may be missing. Equal values may be shown once. Inconclusive results are not listed. Where a structure was tested more than once in an assay, its records may differ in their call. Activity calls are given as the source filed them. Calls follow the shape of the dose curve; as a rule, active = well fitted curve in the direction sought with a large enough effect; inconclusive = small, poorly fitted or top-dose-only effect, or another doubt; inactive = no such curve, though single readings can be large; an effect the other way counts as inactive or inconclusive.

Columns and labels:
[1] = molecular target: Metallo-beta-lactamase type 2 (Klebsiella pneumoniae) (UniProt C7C422); experiment: qHTS to identify inhibitors of the New Delhi Metallo-beta-lactamase (NDM): assay validation screen against the NCATS LOPAC Collection (AID 1794843);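 also: nitrocefin turnover by NDM-1 measured as 485 nm absorbance at plateau; series mostly up to about 38 µM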
How it was run: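 NDM-1 at 2 nM final in 50 mM HEPES pH 7.0, 1 uM ZnSO4, 0.01% Tween20, preincubated with LOPAC compounds pinned in DMSO; 50 uM nitrocefin (stock) added. Hydrolysis read as absorbance at 485 nm in the plateau phase.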

[2] = molecular target: Glutathione peroxidase 1 (Homo sapiens) (UniProt P07203); experiment: Primary qHTS Assay for Inhibitors of Recombinant Selenoprotein Glutathione Peroxidase 1 (GPX1) (AID 1845191); also: nearly all actives have a fitted effect of over 65% in size
How it was run: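 GR-coupled readout: NADPH consumption tracked by fluorescence, ex 340/em 450 nm, at t=0 and after 15 min at RT. Final mix 10 nM GPX1, 1 mM GSH, 0.5 mM CHP, 0.5 mM NADPH, 100 nM GR, 0.01% BSA, following 30 min enzyme–compound preincubation.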

[3] = molecular target: Phospholipid hydroperoxide glutathione peroxidase GPX4 (Homo sapiens) (UniProt P36969); experiment: Primary qHTS Assay for Inhibitors of Recombinant Selenoprotein Glutathione Peroxidase 4 (GPX4) (AID 1845192); also: nearly all actives have a fitted effect of over 65% in size; also: potency is read from the fitted curve at half-maximal effect
How it was run: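 Steps: GPX4 plus compound, 30 min RT; add GR/GSH/NADPH master mix; start with cumene hydroperoxide; read 340/450 nm fluorescence at 0 and 15 min. Finals were 200 nM GPX4, 1 mM GSH, 0.5 mM CHP, 0.5 mM NADPH, 100 nM GR.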

[4] = molecular target: Luciferin 4-monooxygenase (Photinus pyralis) (UniProt P08659); experiment: Primary firefly luciferase (FLuc) qHTS assay for identification of artifact compounds. (AID 1845220); conditions: outcome: dose series up to 54.1 µM unless noted; also: nearly all actives have a fitted effect of over 60% in size
How it was run: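 Titrated compounds were incubated 15 min at RT, protected from light, with luciferin and ATP at 10 uM; reaction started with 10 nM FLuc, luminescence imaged at 5 min, and concentration-response fitted by Hill equation.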

[5] = Primary fluorescence-based thiol-reactive (MSTI) qHTS assay for identification of artifact compounds. (AID 1845221);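 also: series mostly up to about 54 µM; thiol-reactive compounds lower the probe fluorescence signal; nearly all actives have a fitted effect of over 65% in size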
How it was run: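 MSTI probe at 4 uM final in 2% DMSO/PBS pH 7.4; compounds, 1 h at room temperature in dark. Fluorescence Ex/Em 525/598 nm, normalised to Acetyl-MSTI and MSTI, fitted to 4-parameter Hill.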

Measured: Potency

Sequence of Metallo-beta-lactamase type 2 (Klebsiella pneumoniae) (C7C422 whole entry, looked up): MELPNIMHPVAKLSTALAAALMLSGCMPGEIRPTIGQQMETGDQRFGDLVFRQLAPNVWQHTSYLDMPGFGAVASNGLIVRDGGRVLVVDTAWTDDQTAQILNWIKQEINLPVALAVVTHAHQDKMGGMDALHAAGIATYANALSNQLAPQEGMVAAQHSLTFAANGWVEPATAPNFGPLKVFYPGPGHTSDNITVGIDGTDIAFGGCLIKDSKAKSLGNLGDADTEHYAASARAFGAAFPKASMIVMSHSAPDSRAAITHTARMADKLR
Sequence of Phospholipid hydroperoxide glutathione peroxidase GPX4 (Homo sapiens) (P36969 whole entry, looked up): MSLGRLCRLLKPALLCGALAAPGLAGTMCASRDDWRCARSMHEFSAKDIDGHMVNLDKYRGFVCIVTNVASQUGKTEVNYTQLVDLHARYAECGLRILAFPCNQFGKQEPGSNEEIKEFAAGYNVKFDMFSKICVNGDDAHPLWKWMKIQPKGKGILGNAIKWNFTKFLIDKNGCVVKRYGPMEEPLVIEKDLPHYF
Sequence of Glutathione peroxidase 1 (Homo sapiens) (P07203 whole entry, looked up): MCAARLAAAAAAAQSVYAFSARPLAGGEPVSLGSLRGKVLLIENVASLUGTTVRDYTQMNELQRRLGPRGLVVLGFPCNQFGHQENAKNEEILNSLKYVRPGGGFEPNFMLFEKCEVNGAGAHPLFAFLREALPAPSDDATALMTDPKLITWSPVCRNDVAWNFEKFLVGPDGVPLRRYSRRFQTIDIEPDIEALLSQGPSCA

C=CCN1CC[C@]23CCCCC2[C@H]1Cc1ccc(O)cc13 (some centres not stated)
inactive: [1] | [2] | [3]

C[N+](C)(C)CC(=O)O
inactive: [1] | [2] | [3]

NC(=O)CN1CC(O)CC1=O (configuration not stated)
inactive: [1] | [2] | [3]

NC(CCP(=O)(O)O)C(=O)O (configuration not stated)
inactive: [1] | [2] | [3]

CC(=O)[C@H]1CCC2C3CC[C@H]4C[C@H](O)CC[C@]4(C)C3CC[C@@]21C (some centres not stated)
inactive: [1] | [2] | [3]

CC(Cc1ccc(O)cc1)NCC(O)c1cc(O)cc(O)c1 (configuration not stated)
inactive: [1] | [2] | [3]

CC1=NN=C(c2ccc(N)cc2)c2cc3c(cc2C1)OCO3
inactive: [1] | [2] | [3]

CC[C@@]1(O)C(=O)OCc2c1cc1n(c2=O)Cc2cc3ccccc3nc2-1
inactive and 9.04 µM (active): [3]
inactive: [1] | [2]

CN1C2CCC1CC(OC(=O)c1cc(Cl)cc(Cl)c1)C2 (configuration not stated)
inactive: [1] | [2] | [3]

c1ccc2sc(C3(N4CCCCC4)CCCCC3)cc2c1
inactive: [1] | [2] | [3]

S=C(NC1CCCCC1)N1CCC(c2cnc[nH]2)CC1
inactive: all assays above

O=c1[nH]c2ccccc2n1C1CCN(Cc2ccc(-c3[nH]c4cc5ncnc5cc4nc3-c3ccccc3)cc2)CC1
inactive: [2]

O=C(O)CC[N+](=O)[O-]
inactive: [1] | [2] | [3]

c1ccc(CCCN2CCN(CCOC(c3ccccc3)c3ccccc3)CC2)cc1
inactive: [1] | [2] | [3]

CC(=O)NCCc1c[nH]c2ccccc12
inactive: [1] | [2] | [3] | [4] inactive [at 86.2 µM]

COC(=O)[C@@H](N)CCCN=C(N)N[N+](=O)[O-]
inactive: [1] | [2] | [3]

CN[C@@H]1C[C@@H](c2ccc(Cl)c(Cl)c2)c2ccccc21
inactive: [1] | [2] | [3]

COc1cc(C(O)CN)ccc1O (configuration not stated)
inactive: [1] | [2] | [3]

O=C(N[C@H]1CN2CCC1CC2)c1ccc(Cl)cc1
inactive: all assays above

CC(C)(C)c1cc(C=C(C#N)C#N)cc(Br)c1O
inactive: [2]

CC[C@@H](C(N)=O)N1CCCC1=O
inactive: [1] | [2] | [3]

O=C1CCCN1CC#CCN1CCCC1
inactive: [1] | [2] | [3]

CCCN1CCO[C@@H]2c3cc(O)ccc3OC[C@H]21
inactive: [1] | [2] | [3]

O=C(O)CNC(=O)c1c(O)c2ccccc2n(Cc2ccccc2)c1=O
inactive: [2] | [3] | [4]

CC(=O)N(C)c1cccc(-c2ccnc3c(C(=O)c4cccs4)cnn23)c1
inactive: [2] | [4] | [5]

Cc1ccccc1-n1c(Cn2ncc3c(N)ncnc32)nc2cccc(C)c2c1=O
not listed: [1]
inactive: all other assays above

C/C=C(/C)C(=O)O[C@H]1C(C)=C2[C@H]([C@@H]1OC(=O)CCCCCCC)[C@@](C)(OC(C)=O)C[C@H](OC(=O)CCC)[C@@]1(O)[C@H]2OC(=O)[C@@]1(C)O
not listed: [1]
inactive: all other assays above

CC(N[C@H]1C[C@H]1c1ccccc1)c1ccc2c(c1)OCCO2 (some centres not stated)
inactive: [3] | [4] | [5]

CCNC(=O)CC1N=C(c2ccc(Cl)cc2)c2cc(OC)ccc2-n2c(C)nnc21 (configuration not stated)
not listed: [1]
inactive: all other assays above

CC(=O)[O][Hg][c]1ccccc1
inactive: [3]

COc1ccc(N(C(=O)Oc2c(C)cccc2C)c2ccnc(Nc3ccc(N4CCN(C)CC4)cc3)n2)c(OC)c1
inactive: [2] | [3] | [4]

CCc1c(C(=O)C(N)=O)c2c(OCC(=O)O)cccc2n1Cc1ccccc1
inactive: [2] | [3] | [4]

CC(C)[C@]12O[C@H]1[C@@H]1O[C@]13[C@]1(O[C@H]1C[C@H]1C4=C(CC[C@@]13C)C(=O)OC4)[C@@H]2O
not listed: [1]
inactive: all other assays above

Cc1ccccc1-n1c(Cn2cnc3c(N)ncnc32)nc2cccc(C)c2c1=O
not listed: [1]
inactive: all other assays above

COc1cc([C@@H]2c3cc4c(cc3[C@@H](O)C3COC(=O)C32)OCO4)cc(OC)c1O (some centres not stated)
inactive: [2] | [3]

CC(C)N(CCNC(=O)CN1CCCC1=O)C(C)C
not listed: [1]
inactive: all other assays above

CCN(CC)C(=O)c1ccc(C2=CC3(CCNCC3)Oc3cccc(O)c32)cc1
not listed: [1]
inactive: all other assays above

COC1=C[C@@H]2[C@@H]3Cc4ccc(OC)c(O)c4[C@]2(CCN3C)CC1=O
not listed: [1]
inactive: all other assays above

O=C(Oc1ccc([N+](=O)[O-])cc1)N1CCN(Cc2cccc(Oc3ccccc3)c2)CC1
inactive: [2] | [3] | [4]

CC(C)(C)NC[C@H](O)c1ccc(O)cc1Cl
not listed: [1]
inactive: all other assays above

Cc1c(C(=O)Nc2cccc(C(F)(F)F)c2)cc(-c2ccccc2)n1CCCN1CCOCC1
not listed: [1]
inactive: all other assays above

C[C@]12N[C@H](Cc3ccccc31)c1ccccc12
inactive: [2] | [3]

O=C(O)[C@@H]1CCN1
inactive: [2] | [3]

O=[N+]([O-])/N=C1\NCCN1Cc1ccc(Cl)nc1
inactive: [2] | [3]
